Whole data set: some 33,000 sequences, median “E-score (-0.5 to 0.5)” near -0.056, cut for the highest 2% near 0.38. The entries come from a sample that favours the highest values as a whole.
The sequences below were run against Stb4 (UniProt P50104) (assay: PBM E-score (8-mer binding enrichment) (E-score (-0.5 to 0.5)); higher = stronger / more preferred TF binding). Conditions: protein concentration: 200 nM; construct: GST-DNA-binding domain.
Sequence of UniProt P50104 (P50104 whole entry, the tested form may be a part): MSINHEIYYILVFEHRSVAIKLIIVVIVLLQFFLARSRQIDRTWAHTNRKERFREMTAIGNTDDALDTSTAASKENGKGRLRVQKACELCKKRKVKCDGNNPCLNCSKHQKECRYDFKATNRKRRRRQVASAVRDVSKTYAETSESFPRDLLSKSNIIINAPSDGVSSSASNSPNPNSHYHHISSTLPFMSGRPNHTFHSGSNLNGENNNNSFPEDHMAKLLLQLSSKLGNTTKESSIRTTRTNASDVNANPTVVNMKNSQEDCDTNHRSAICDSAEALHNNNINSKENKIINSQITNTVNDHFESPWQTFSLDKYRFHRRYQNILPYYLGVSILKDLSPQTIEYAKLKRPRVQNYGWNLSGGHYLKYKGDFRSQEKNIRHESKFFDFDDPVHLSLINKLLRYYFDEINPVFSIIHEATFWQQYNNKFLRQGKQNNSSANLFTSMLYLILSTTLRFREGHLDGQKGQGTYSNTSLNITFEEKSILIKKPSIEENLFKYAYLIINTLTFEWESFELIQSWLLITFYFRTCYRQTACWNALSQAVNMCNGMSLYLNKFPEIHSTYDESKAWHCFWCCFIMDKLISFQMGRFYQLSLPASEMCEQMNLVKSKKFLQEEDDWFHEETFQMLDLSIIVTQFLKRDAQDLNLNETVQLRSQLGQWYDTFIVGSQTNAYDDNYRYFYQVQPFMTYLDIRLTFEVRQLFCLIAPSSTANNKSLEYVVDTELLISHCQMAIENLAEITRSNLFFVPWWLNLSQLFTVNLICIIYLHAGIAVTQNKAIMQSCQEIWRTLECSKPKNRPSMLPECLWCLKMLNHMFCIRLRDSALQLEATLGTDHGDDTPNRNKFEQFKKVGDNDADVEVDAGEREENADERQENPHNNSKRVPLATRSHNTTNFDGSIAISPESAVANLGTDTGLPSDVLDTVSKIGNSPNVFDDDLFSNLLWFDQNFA
Method in brief: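 GST-tagged yeast TFs (full-length or DNA-binding domain) were made by PURExpress in vitro transcription/translation and applied at about 100-200 nM to universal all-10-mer Agilent arrays. The arrays were made double-stranded by primer extension, on fresh or once-stripped slides. Bound protein was detected with fluorescent anti-GST, and scans were normalised with masliner. Each ungapped eight-base word, pooled with its reverse complement, received an E-score (modified Wilcoxon-Mann-Whitney statistic) from the Universal PBM Analysis Suite.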
In the case of AACGGACA, the “PBM E-score” value is reported as 0.0833. GACCGCTA was tested, and the “PBM E-score” value was 0.0181. TCAGATCA was tested, and the “PBM E-score” value was -0.235. With ACTTTCCG the “PBM E-score” value was 0.383. In the case of CACCCGAA, the “PBM E-score” value is reported as 0.436. In the case of ACTTTCGC, the “PBM E-score” value is reported as -0.239. In the case of AACCACAG, the “PBM E-score” value is reported as -0.177. In the case of TTCCAGAA, the “PBM E-score” value is reported as -0.0529. With AGTCCCGG the “PBM E-score” value was 0.304. In the case of TCGAAGAA, the “PBM E-score” value is reported as -0.122. GTACATCA was tested, and the “PBM E-score” value was -0.00531. With ATATCGGC the “PBM E-score” value was 0.316. With AAAGAAAC the “PBM E-score” value was 0.0504. With GTTTCCAA the “PBM E-score” value was -0.1. With CCTACAAG the “PBM E-score” value was -0.104. For GCTCCCGA, the “PBM E-score” value was 0.41. GTCGGATA was tested, and the “PBM E-score” value was 0.463. In the case of CTGATGTC, the “PBM E-score” value is reported as 0.0602. In the case of AACTCGGT, the “PBM E-score” value is reported as 0.286. In the case of CCTGGTCC, the “PBM E-score” value is reported as -0.116. In the case of GCTCGGTA, the “PBM E-score” value is reported as 0.416. GGTCCCTA was tested, and the “PBM E-score” value was -0.115. With GGGCCACA the “PBM E-score” value was -0.0749. In the case of ACCAGCCG, the “PBM E-score” value is reported as 0.256. For CCGAACGA, the “PBM E-score” value was 0.379. In the case of CTTCGAGA, the “PBM E-score” value is reported as -0.257. In the case of GGGGTAAC, the “PBM E-score” value is reported as -0.122. For AGATCTGG, the “PBM E-score” value was -0.188. For CTCGGAAG, the “PBM E-score” value was 0.48. For CTACCGAA, the “PBM E-score” value was 0.365. For CTCGGTGC, the “PBM E-score” value was 0.244. In the case of ACTTCGCC, the “PBM E-score” value is reported as -0.0357. For ATCCGATA, the “PBM E-score” value was 0.448. With TGCCGACA the “PBM E-score” value was 0.359. In the case of CTGCCGAA, the “PBM E-score” value is reported as 0.411. In the case of CTCGAGCA, the “PBM E-score” value is reported as -0.0413. For CCCCCCTA, the “PBM E-score” value was -0.178. In the case of ACGGGCCT, the “PBM E-score” value is reported as 0.0389. For CCAACTTC, the “PBM E-score” value was -0.0561. CTTCCGTC was tested, and the “PBM E-score” value was 0.341. In the case of TCTTCCAA, the “PBM E-score” value is reported as -0.0347. In the case of CTCGGAAC, the “PBM E-score” value is reported as 0.485. In the case of ATTCTCCG, the “PBM E-score” value is reported as 0.264. With CGACTCAC the “PBM E-score” value was 0.0516. For ACCTGGTG, the “PBM E-score” value was -0.0216. In the case of ATCCGCAT, the “PBM E-score” value is reported as 0.348. For GTCCATTA, the “PBM E-score” value was -0.172. For GTTCCCGA, the “PBM E-score” value was 0.419. For GTTTGCGA, the “PBM E-score” value was -0.155. In the case of CGGAACAG, the “PBM E-score” value is reported as 0.427. GAGTAATC was tested, and the “PBM E-score” value was -0.0725. In the case of CACACATG, the “PBM E-score” value is reported as -0.15. For ATTCCGGG, the “PBM E-score” value was 0.353. In the case of GACAAGTA, the “PBM E-score” value is reported as -0.0988. With AGGGATGG the “PBM E-score” value was -0.174. For ACGAGGCG, the “PBM E-score” value was -0.0457. ATACCGAA was tested, and the “PBM E-score” value was 0.392. With AATACCAT the “PBM E-score” value was -0.115. With GAGAAATA the “PBM E-score” value was 0.0451. With ATTCGGCG the “PBM E-score” value was 0.333. For ACGAGGGA, the “PBM E-score” value was -0.0722. AAAGCGTC was tested, and the “PBM E-score” value was -0.194. With AGGGAATA the “PBM E-score” value was 0.0561. For CGGAACCG, the “PBM E-score” value was 0.407. For CTATCTAC, the “PBM E-score” value was -0.0208. For CTCCGGAA, the “PBM E-score” value was 0.391. For GTCCGACA, the “PBM E-score” value was 0.213. ATTCTCGG was tested, and the “PBM E-score” value was 0.425. In the case of TAACCGAA, the “PBM E-score” value is reported as 0.431. With ACGAACGG the “PBM E-score” value was 0.0948. GGTCGGGA was tested, and the “PBM E-score” value was 0.368. In the case of GACAAAAC, the “PBM E-score” value is reported as -0.0388. In the case of CACCGCAA, the “PBM E-score” value is reported as 0.0924. For AGCTGCAA, the “PBM E-score” value was -0.0718. For ACCCCGTC, the “PBM E-score” value was 0.167. With CGGAAACC the “PBM E-score” value was 0.347. In the case of AGGTCGCC, the “PBM E-score” value is reported as 0.00267. With CAGAGGCC the “PBM E-score” value was -0.204. With AGAACTTG the “PBM E-score” value was -0.161. CCCATAGC was tested, and the “PBM E-score” value was -0.0731. CTCCGAGA was tested, and the “PBM E-score” value was 0.409. In the case of ACTCATCT, the “PBM E-score” value is reported as -0.224. In the case of AAACCGAA, the “PBM E-score” value is reported as 0.259. With CAAGCCGA the “PBM E-score” value was 0.297. For CATCTCGA, the “PBM E-score” value was -0.252. ATACGAAT was tested, and the “PBM E-score” value was -0.0803. For AATCTATC, the “PBM E-score” value was -0.0505. In the case of CTCTCAGC, the “PBM E-score” value is reported as -0.362. In the case of CACGGCTA, the “PBM E-score” value is reported as 0.299. With AAGACTGA the “PBM E-score” value was -0.25. In the case of AACCCGAA, the “PBM E-score” value is reported as 0.387. In the case of CGCTGAAC, the “PBM E-score” value is reported as 0.00896. GTCGTGAA was tested, and the “PBM E-score” value was -0.19. CCGATAAG was tested, and the “PBM E-score” value was 0.269. With AATCCGGT the “PBM E-score” value was 0.246. For ACTCCGAC, the “PBM E-score” value was 0.32. ATCCTCGA was tested, and the “PBM E-score” value was -0.25. For AAGCCGAA, the “PBM E-score” value was 0.407. In the case of GGGATAAC, the “PBM E-score” value is reported as 0.0907. In the case of CCGACGCG, the “PBM E-score” value is reported as 0.397. For GCGAGCTA, the “PBM E-score” value was -0.0842. For AGGAAAGA, the “PBM E-score” value was -0.174. CAACCATA was tested, and the “PBM E-score” value was -0.251. AATCGGGT was tested, and the “PBM E-score” value was 0.325. For AGGATACG, the “PBM E-score” value was -0.23. With ATTCGGAA the “PBM E-score” value was 0.456. For CTGCCGCA, the “PBM E-score” value was 0.0287. ACCGCGTG was tested, and the “PBM E-score” value was 0.053. For CAACTACG, the “PBM E-score” value was -0.0502. In the case of GTACTGAC, the “PBM E-score” value is reported as -0.0527. CGAGATGC was tested, and the “PBM E-score” value was 0.0535. CGTATGGA was tested, and the “PBM E-score” value was -0.0248. With AACCGAAG the “PBM E-score” value was 0.362. For AAACAGTT, the “PBM E-score” value was -0.0803. With AGATAAAC the “PBM E-score” value was 0.00284. With CATCCGAA the “PBM E-score” value was 0.476. For CGCGACTC, the “PBM E-score” value was -0.0117. In the case of ATTATCTC, the “PBM E-score” value is reported as 0.0642. In the case of ACCCGACG, the “PBM E-score” value is reported as 0.425. With CTTATCGA the “PBM E-score” value was -0.105. With ACCGAGCA the “PBM E-score” value was 0.374. For AACCCTCA, the “PBM E-score” value was -0.148. For CGGAAGCC, the “PBM E-score” value was 0.41. For CCCGGGTA, the “PBM E-score” value was 0.407. In the case of AGCTTCGC, the “PBM E-score” value is reported as -0.276. For TGTAAGAA, the “PBM E-score” value was 0.101. GATTCGTA was tested, and the “PBM E-score” value was 0.0772. For CTATCCCC, the “PBM E-score” value was -0.0734. In the case of GCGAGCCC, the “PBM E-score” value is reported as -0.0138. With ATTAGCCA the “PBM E-score” value was -0.26. In the case of CTAGCCAC, the “PBM E-score” value is reported as -0.287. For ACCGAAGG, the “PBM E-score” value was 0.243. With CTATCGAG the “PBM E-score” value was -0.194. For CACTCTAA, the “PBM E-score” value was -0.151. For GCATCCTA, the “PBM E-score” value was -0.163. ACGTTCCC was tested, and the “PBM E-score” value was 0.11. CTATCGGA was tested, and the “PBM E-score” value was 0.423. For CACCCGGC, the “PBM E-score” value was 0.277. With CGAACCGC the “PBM E-score” value was 0.0494. For GAGCCGTA, the “PBM E-score” value was 0.191. For GTCGGTAA, the “PBM E-score” value was 0.333. ATCTTCCG was tested, and the “PBM E-score” value was 0.436. For AGAAGGAA, the “PBM E-score” value was 0.0573. With CTCGGATC the “PBM E-score” value was 0.481. With CCTGGCGA the “PBM E-score” value was -0.204. With ACGTGATA the “PBM E-score” value was -0.167. In the case of CCTTCTAA, the “PBM E-score” value is reported as -0.338. With ATCGGACG the “PBM E-score” value was 0.289. For TCCGAAGA, the “PBM E-score” value was 0.458. In the case of GTAAGACA, the “PBM E-score” value is reported as -0.166. In the case of CACGCCAG, the “PBM E-score” value is reported as -0.0642. With CGGATCGA the “PBM E-score” value was 0.404. For TAATCGGA, the “PBM E-score” value was 0.324. ACATAGAG was tested, and the “PBM E-score” value was -0.166. With TCCTAGGA the “PBM E-score” value was -0.093. In the case of AGGACTGA, the “PBM E-score” value is reported as -0.0328. For CGATACTC, the “PBM E-score” value was 0.065. In the case of TAAGCCGA, the “PBM E-score” value is reported as 0.392. CCACCTAC was tested, and the “PBM E-score” value was -0.246. AGGAAGTA was tested, and the “PBM E-score” value was 0.112. With GATTGACC the “PBM E-score” value was 0.0279. CCGGGTAA was tested, and the “PBM E-score” value was 0.418. For GGGTCGAC, the “PBM E-score” value was 0.0843. With AGGTGGGG the “PBM E-score” value was -0.0596. TACCCGTA was tested, and the “PBM E-score” value was 0.31. CCTAGTAG was tested, and the “PBM E-score” value was -0.0242. In the case of GATCCGTA, the “PBM E-score” value is reported as 0.351. In the case of GCGGATAA, the “PBM E-score” value is reported as 0.403. In the case of AGCCATTA, the “PBM E-score” value is reported as 0.0954. For CTCCGACC, the “PBM E-score” value was 0.315. With GCTTCGGA the “PBM E-score” value was 0.439. With AAAAGGAG the “PBM E-score” value was -0.0435.

Reference: the supplement of paper PMC3334620
